Compounds without any hit were thinned out: in the full panel of roughly 83,000, 20% have a hit.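 Negative percent growth values reflect cell death: -40 means 40% of the cells present at the start died, and -100 means all died.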 Active and inactive are the calls of the source. The calls were made as follows: active = growth percent below 10; inactive = the rest.
What was measured:
Experiment in all cases: NCI-60 one-dose screen, 48 h (100 = growth as untreated, 0 = no growth, -100 = all killed)
Settings in all cases: 10 µM
RPMI-8226 leukemia = tested on: RPMI-8226 leukemia
OVCAR-5 ovarian = tested on: OVCAR-5 ovarian
OVCAR-4 ovarian = tested on: OVCAR-4 ovarian
SK-OV-3 ovarian = tested on: SK-OV-3 ovarian
OVCAR-3 ovarian = tested on: OVCAR-3 ovarian
HS 578T breast = tested on: HS 578T breast
NCI/ADR-RES ovarian = tested on: NCI/ADR-RES ovarian
OVCAR-8 ovarian = tested on: OVCAR-8 ovarian
IGROV1 ovarian = tested on: IGROV1 ovarian

Measured: growth

Nc1ccc(NC(=O)c2cccc(N)c2)cc1
inactive: RPMI-8226 leukemia 94.5% | OVCAR-5 ovarian 101% | OVCAR-4 ovarian 104% | SK-OV-3 ovarian 103% | OVCAR-3 ovarian 107% | HS 578T breast 97.1% | NCI/ADR-RES ovarian 111%

CCOc1ccccc1/C=N/Nc1nc2ccccc2o1
inactive: RPMI-8226 leukemia 105% | OVCAR-8 ovarian 108% | OVCAR-5 ovarian 97.3% | SK-OV-3 ovarian 94.2% | IGROV1 ovarian 116% | OVCAR-3 ovarian 122% | HS 578T breast 101% | NCI/ADR-RES ovarian 97.6%

COc1ccccc1N1CCN(C(=S)Nc2ccccc2)CC1
inactive: RPMI-8226 leukemia 90.9% | OVCAR-8 ovarian 97.6% | OVCAR-5 ovarian 107% | OVCAR-4 ovarian 108% | SK-OV-3 ovarian 99.5% | IGROV1 ovarian 98.9% | HS 578T breast 104% | NCI/ADR-RES ovarian 95.8%

COC(=O)CCCCC1=CCC2C(=O)C=C(O)C2C1 (stereo not given)
inactive: RPMI-8226 leukemia 100% | OVCAR-8 ovarian 98% | OVCAR-5 ovarian 107% | SK-OV-3 ovarian 98.6% | IGROV1 ovarian 103% | HS 578T breast 108% | NCI/ADR-RES ovarian 103%

Cc1cc(NC(=O)CSCC(=O)O)no1
inactive: RPMI-8226 leukemia 120% | OVCAR-8 ovarian 99.3% | OVCAR-4 ovarian 107% | SK-OV-3 ovarian 99.3% | IGROV1 ovarian 114% | OVCAR-3 ovarian 123% | HS 578T breast 78% | NCI/ADR-RES ovarian 107%

COCCCNC(=O)c1nnn2c1nc(N)c1cc(Cl)ccc12
inactive: RPMI-8226 leukemia 96.9% | OVCAR-8 ovarian 103% | OVCAR-5 ovarian 109% | SK-OV-3 ovarian 79.2% | IGROV1 ovarian 78.6% | OVCAR-3 ovarian 81.1% | HS 578T breast 90.4% | NCI/ADR-RES ovarian 93.9%

CC(C(=O)O)(C1CCCCC1)C1(O)CCCCC1 (stereo not given)
inactive: OVCAR-8 ovarian 104% | OVCAR-5 ovarian 109% | OVCAR-4 ovarian 108% | SK-OV-3 ovarian 101% | IGROV1 ovarian 101% | OVCAR-3 ovarian 107% | HS 578T breast 119% | NCI/ADR-RES ovarian 106%

COc1ccc2c(NCCCCCCCCNc3c4ccccc4nc4cc(OC)ccc34)c3ccccc3nc2c1
active: RPMI-8226 leukemia -60.3% | OVCAR-8 ovarian -42.6% | OVCAR-5 ovarian -91.8% | OVCAR-4 ovarian -96.6% | SK-OV-3 ovarian -100% | HS 578T breast -45.9% | NCI/ADR-RES ovarian 9.56%

Cc1cc(N)c(S(=O)(=O)O)c(N)c1
inactive: RPMI-8226 leukemia 95.6% | OVCAR-8 ovarian 109% | OVCAR-4 ovarian 103% | SK-OV-3 ovarian 100% | IGROV1 ovarian 130%

CC1SC(N)=NC1=O (stereo not given)
inactive: RPMI-8226 leukemia 96.7% | OVCAR-8 ovarian 105% | SK-OV-3 ovarian 115% | IGROV1 ovarian 108% | OVCAR-3 ovarian 116% | HS 578T breast 108% | NCI/ADR-RES ovarian 106%

CCOC(=O)/C(C#N)=C/c1cccc(C)c1
inactive: OVCAR-8 ovarian 103% | OVCAR-5 ovarian 96.1% | OVCAR-4 ovarian 104% | SK-OV-3 ovarian 101% | OVCAR-3 ovarian 106% | HS 578T breast 107% | NCI/ADR-RES ovarian 97.3%

CCc1nn(Cc2ccccc2)c2nc(C)c(CCc3ccccc3)c(Cl)c12
inactive: RPMI-8226 leukemia 72% | OVCAR-5 ovarian 95.1% | OVCAR-4 ovarian 86.2% | SK-OV-3 ovarian 97.1% | OVCAR-3 ovarian 109% | HS 578T breast 92.2% | NCI/ADR-RES ovarian 92%

CC(=O)Nc1cccc(Cl)c1C
inactive: OVCAR-8 ovarian 96.5% | OVCAR-5 ovarian 103% | OVCAR-4 ovarian 109% | SK-OV-3 ovarian 101% | IGROV1 ovarian 102% | HS 578T breast 92.9% | NCI/ADR-RES ovarian 104%

O=C(O)c1ccc(S(=O)(=O)O)cc1
inactive: RPMI-8226 leukemia 98% | OVCAR-5 ovarian 107% | OVCAR-4 ovarian 104% | SK-OV-3 ovarian 112% | OVCAR-3 ovarian 119% | HS 578T breast 87.6% | NCI/ADR-RES ovarian 100%

COc1cc2c(cc1OC)[C@H](C(=O)O)[C@@H](c1ccc(OC(C)C)c(OC)c1)N(C)C2=O
inactive: RPMI-8226 leukemia 95.7% | OVCAR-5 ovarian 98% | OVCAR-4 ovarian 100% | SK-OV-3 ovarian 104% | IGROV1 ovarian 138% | OVCAR-3 ovarian 104% | HS 578T breast 89.3% | NCI/ADR-RES ovarian 111%

Cc1cc2nc(CC(=O)c3cccc([N+](=O)[O-])c3)c(=O)[nH]c2cc1C
inactive: RPMI-8226 leukemia 88.4% | OVCAR-8 ovarian 92.7% | OVCAR-5 ovarian 92.1% | SK-OV-3 ovarian 108% | IGROV1 ovarian 91.4% | OVCAR-3 ovarian 102% | HS 578T breast 72.6% | NCI/ADR-RES ovarian 83.9%

CS(=O)CC1=NC(=N)N=C1CS(C)=O (stereo not given)
inactive: RPMI-8226 leukemia 107% | OVCAR-8 ovarian 99.9% | OVCAR-4 ovarian 103% | SK-OV-3 ovarian 108% | IGROV1 ovarian 113% | OVCAR-3 ovarian 118% | HS 578T breast 89.9% | NCI/ADR-RES ovarian 103%

O=[N+]([O-])c1ccccc1S(=O)c1ccccc1[N+](=O)[O-]
inactive: RPMI-8226 leukemia 84.5% | OVCAR-8 ovarian 99.9% | OVCAR-5 ovarian 120% | OVCAR-4 ovarian 67% | SK-OV-3 ovarian 99.9% | OVCAR-3 ovarian 103% | HS 578T breast 106% | NCI/ADR-RES ovarian 91.5%

OC1CCCc2ccccc21 (stereo not given)
inactive: RPMI-8226 leukemia 104% | OVCAR-5 ovarian 100% | OVCAR-4 ovarian 99.2% | SK-OV-3 ovarian 98.7% | IGROV1 ovarian 97% | OVCAR-3 ovarian 110% | HS 578T breast 96.8% | NCI/ADR-RES ovarian 108%

C=CCNc1nnc(C)s1
inactive: RPMI-8226 leukemia 101% | OVCAR-5 ovarian 96% | OVCAR-4 ovarian 113% | SK-OV-3 ovarian 115% | OVCAR-3 ovarian 110% | HS 578T breast 101% | NCI/ADR-RES ovarian 103%

COc1ccc(C(=O)C(Br)C(Br)C(=O)O)cc1 (stereo not given)
inactive: RPMI-8226 leukemia 110% | OVCAR-8 ovarian 105% | OVCAR-4 ovarian 118% | SK-OV-3 ovarian 104% | IGROV1 ovarian 110% | OVCAR-3 ovarian 116% | HS 578T breast 99.6% | NCI/ADR-RES ovarian 92.1%

C#C[C@H]1CCCCCC1O (stereo not given in full)
inactive: RPMI-8226 leukemia 97.2% | OVCAR-8 ovarian 111% | OVCAR-5 ovarian 115% | OVCAR-4 ovarian 120% | SK-OV-3 ovarian 110% | IGROV1 ovarian 107% | HS 578T breast 101% | NCI/ADR-RES ovarian 101%

O=C(OCC(O)C1OC(c2ccccc2)OC(COC(=O)c2ccccc2)C1O)c1ccccc1 (stereo not given)
inactive: OVCAR-8 ovarian 103% | OVCAR-5 ovarian 105% | OVCAR-4 ovarian 93.2% | SK-OV-3 ovarian 108% | IGROV1 ovarian 103% | HS 578T breast 116% | NCI/ADR-RES ovarian 107%

CC(C)(C)n1nc(C2CC2)c(Br)c1NC(=O)c1ccccc1F
inactive: RPMI-8226 leukemia 96.7% | OVCAR-8 ovarian 101% | OVCAR-5 ovarian 104% | OVCAR-4 ovarian 87.1% | SK-OV-3 ovarian 94.5% | IGROV1 ovarian 99.3% | HS 578T breast 94.9% | NCI/ADR-RES ovarian 103%

CC1=CC(=O)c2ccccc2C1=O
inactive: OVCAR-8 ovarian 107% | OVCAR-5 ovarian 105% | OVCAR-4 ovarian 112% | SK-OV-3 ovarian 108% | IGROV1 ovarian 112% | OVCAR-3 ovarian 113% | HS 578T breast 103% | NCI/ADR-RES ovarian 107%

CC(=O)C1CCCCC1
inactive: RPMI-8226 leukemia 96.4% | OVCAR-8 ovarian 95% | OVCAR-5 ovarian 107% | SK-OV-3 ovarian 103% | IGROV1 ovarian 106% | OVCAR-3 ovarian 110% | HS 578T breast 104% | NCI/ADR-RES ovarian 107%

COc1cccc(Sc2ccc([N+](=O)[O-])c3no[n+]([O-])c23)c1
inactive: OVCAR-8 ovarian 53% | OVCAR-5 ovarian 60.2% | OVCAR-4 ovarian 67.5% | SK-OV-3 ovarian 77.9% | HS 578T breast 67.9% | NCI/ADR-RES ovarian 42.5%
active: RPMI-8226 leukemia 6.99% | OVCAR-3 ovarian -61.9%

O=C(Nc1ccccc1)OCCc1ccccc1
inactive: OVCAR-8 ovarian 103% | OVCAR-5 ovarian 92.7% | OVCAR-4 ovarian 91.4% | SK-OV-3 ovarian 110% | IGROV1 ovarian 103% | HS 578T breast 120% | NCI/ADR-RES ovarian 110%

S=c1sc2ccccc2n1CN1CCCCC1
inactive: OVCAR-8 ovarian 99.6% | OVCAR-5 ovarian 85% | SK-OV-3 ovarian 94.5% | IGROV1 ovarian 105% | OVCAR-3 ovarian 93.3% | HS 578T breast 100% | NCI/ADR-RES ovarian 93.4%

CCN(CC)CCNc1ccc(CO)c2sc3ccccc3c(=O)c12
inactive: RPMI-8226 leukemia 37% | OVCAR-8 ovarian 31% | OVCAR-5 ovarian 53.3% | SK-OV-3 ovarian 43.6% | IGROV1 ovarian 51.6% | OVCAR-3 ovarian 62.8% | HS 578T breast 64.8% | NCI/ADR-RES ovarian 40.7%

COC(=O)c1cccc(Br)c1
inactive: RPMI-8226 leukemia 106% | OVCAR-8 ovarian 112% | OVCAR-5 ovarian 88.8% | OVCAR-4 ovarian 112% | SK-OV-3 ovarian 118% | IGROV1 ovarian 116% | HS 578T breast 117% | NCI/ADR-RES ovarian 106%

CCOC(=O)C(=O)C=P(c1ccccc1)(c1ccccc1)c1ccccc1
inactive: RPMI-8226 leukemia 102% | OVCAR-8 ovarian 107% | OVCAR-4 ovarian 111% | SK-OV-3 ovarian 109% | IGROV1 ovarian 102% | OVCAR-3 ovarian 103% | HS 578T breast 105% | NCI/ADR-RES ovarian 103%

OC1OC(COC(c2ccccc2)(c2ccccc2)c2ccccc2)C(O)C(O)C1O (stereo not given)
inactive: RPMI-8226 leukemia 95.9% | OVCAR-8 ovarian 93.7% | SK-OV-3 ovarian 99.9% | IGROV1 ovarian 95.3% | OVCAR-3 ovarian 104% | HS 578T breast 105% | NCI/ADR-RES ovarian 104%

Nc1ccccc1SC(CC(=O)c1ccccc1)c1c(Cl)cccc1Cl (stereo not given)
inactive: OVCAR-8 ovarian 68.7% | OVCAR-5 ovarian 89.6% | OVCAR-4 ovarian 66% | SK-OV-3 ovarian 73.3% | IGROV1 ovarian 62.7% | OVCAR-3 ovarian 46.5% | HS 578T breast 84.9% | NCI/ADR-RES ovarian 69.2%

c1ccc(Cc2ccccc2)cc1
inactive: RPMI-8226 leukemia 107% | OVCAR-4 ovarian 109% | SK-OV-3 ovarian 113% | OVCAR-3 ovarian 108% | HS 578T breast 76.6% | NCI/ADR-RES ovarian 104%

CCOC(=O)c1[nH]c(C)c(C(C)=O)c1C
active: RPMI-8226 leukemia -7.82%
inactive: OVCAR-8 ovarian 96.1% | OVCAR-4 ovarian 86.8% | SK-OV-3 ovarian 101% | IGROV1 ovarian 102% | OVCAR-3 ovarian 95% | HS 578T breast 91.6% | NCI/ADR-RES ovarian 98%

Reference: PubChem BioAssay (NCI)
